# Measured values as given in PubChem BioAssay.
# Activity calls are given as the source filed them.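 The calls were made as follows, unless noted: active = visually confirmed hit in the image check and inhibition above 20%; inconclusive = visually confirmed hit but inhibition not above 20%; inactive = no visual hit in the image check.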
# Experiments:
# [1] = inhibitors of TNFa-induced NFkB p65 translocation, primary screen, imaging, HUVEC, MLSMR starter and 10KST1 sets (AID 438;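 active = inhibition above 20% together with a positive visual image hit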;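 also: compound added about 3h40 before a 20 min TNFalpha stimulation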;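 as to inhibition: signal is the nuclear over cytoplasmic p65 intensity ratio per well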); conditions: HUVEC TNFa-induced p65 nuclear translocation; cell count: measured here: nuclei count (cytotoxicity indicator), at 2.08 µM; inhibition: at 2 µM, stronger effect = higher value, 0% TNFa-plus-vehicle, 100% no-TNFa wells
# [2] = inhibitors of mutant huntingtin aggregation, primary screen, imaging, exon1htt(103Q)mCFP cells, high-content imaging (AID 483;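 active = visual image review flags a hit and inhibition of aggregation exceeds 20%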;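 also: compound exposure lasted 3 days before fixation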;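 as to nuclei count: percent of the per-plate median nuclei count of sample wells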); conditions: exon1htt(103Q)mCFP cell line, aggregate imaging, at 2 µM; inhibition of aggregation: stronger effect = higher value; nuclei count: measured here: cell count, toxicity
# [3] = inhibitors of E-selectin induction by TNFa, primary screen, imaging, HUVEC, immunofluorescence, MLSMR starter and 10KST1 sets (AID 487); conditions: HUVEC TNFalpha-induced E-selectin immunofluorescence imaging, at 2 µM; inhibition: stronger effect = higher value; nuclei count: measured here: cell number, toxicity;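 as to inhibition: signal is fraction of cell area covered by stained E-selectin grains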;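 as to nuclei count: 100% = median nuclei count of all wells on the same plate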
# [4] = biological target: Voltage-gated potassium channel subunit beta-2 (Rattus norvegicus) (UniProt P62483); test: KvBeta enzyme negative modulators, primary screen, biochemical, NADPH fluorescence (AID 622;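 active = fluorescence slope higher than the sample average by over 3 SD, cut at about -0.22 in these data, passing the limit was not always enough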;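 also: slope of raw intensity against log time taken from 70 to 1610 s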); conditions: recombinant KvBeta, 4-cyanobenzaldehyde reduction, at 10 µM, stronger effect = higher value
# Sequence of Voltage-gated potassium channel subunit beta-2 (Rattus norvegicus) (P62483 whole entry, looked up): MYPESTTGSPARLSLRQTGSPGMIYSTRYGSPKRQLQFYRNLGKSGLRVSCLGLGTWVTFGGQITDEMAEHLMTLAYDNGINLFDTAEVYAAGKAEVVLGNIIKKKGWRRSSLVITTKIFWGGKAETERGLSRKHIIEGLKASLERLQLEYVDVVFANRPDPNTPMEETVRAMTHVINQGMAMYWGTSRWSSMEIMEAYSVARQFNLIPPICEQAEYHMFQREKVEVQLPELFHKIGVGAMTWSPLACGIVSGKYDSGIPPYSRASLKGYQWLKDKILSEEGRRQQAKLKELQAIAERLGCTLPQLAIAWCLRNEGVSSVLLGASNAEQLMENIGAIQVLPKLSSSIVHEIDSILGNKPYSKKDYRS
# [5] = biological target: Voltage-gated potassium channel subunit beta-2 (Rattus norvegicus) (UniProt P62483); test: KvBeta positive modulators, primary screen, biochemical, NADPH fluorescence (AID 623;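 active = NADPH fluorescence slope more negative than the mean of all samples by about 3 SD, 99.7% confidence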;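 also: fluorescence intensity change per second fitted from 20 to 320 s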); conditions: Recombinant KvBeta, NADPH fluorescence decrease slope, 10 min; at 10 µM; stronger effect = lower value
# [6] = biological target: Alpha-2C adrenergic receptor (Homo sapiens) (UniProt P18825); test: modulators of alpha2C/GIRK thallium flux, primary screen, cell-based, HEK293 alpha2C/GIRK1/2 (AID 624;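 active = fluorescence slope after compound addition differing from the mean of all screened samples at 99.7% confidence, in either direction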;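 also: slope of fluorescence ratio to pre-addition baseline per second over 15 to 24 s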); conditions: thallium flux BTC fluorescence, at 10 µM, actives lie on both sides
# Sequence of Alpha-2C adrenergic receptor (Homo sapiens) (P18825 whole entry, looked up): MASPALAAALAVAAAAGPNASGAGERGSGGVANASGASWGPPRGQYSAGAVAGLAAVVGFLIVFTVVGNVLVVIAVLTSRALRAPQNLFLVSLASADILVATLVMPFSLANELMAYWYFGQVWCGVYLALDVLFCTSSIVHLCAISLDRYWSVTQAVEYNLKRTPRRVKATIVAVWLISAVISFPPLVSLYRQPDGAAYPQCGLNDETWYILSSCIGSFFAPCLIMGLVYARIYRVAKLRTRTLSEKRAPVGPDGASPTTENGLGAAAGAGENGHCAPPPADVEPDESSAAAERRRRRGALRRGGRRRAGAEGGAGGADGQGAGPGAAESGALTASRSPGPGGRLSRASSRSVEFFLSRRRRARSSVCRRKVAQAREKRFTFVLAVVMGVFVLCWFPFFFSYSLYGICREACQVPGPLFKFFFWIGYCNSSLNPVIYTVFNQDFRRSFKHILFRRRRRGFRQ
# [7] = inhibitors of Sendai virus-induced IRF3 signaling, primary screen, TLR/RLR signaling modifier project, cell-based, Sendai virus stimulus, luciferase, 10K MLSCN set (AID 602276;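 active = inhibition at or above 50% at 10 µM; inactive = inhibition below 50%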;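 also: firefly luciferase from ISG56 promoter only with Renilla not read in this screen; 0% = Sendai virus plus DMSO and 100% = medium plus DMSO without virus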); conditions: HEK293 RL24 IRF3 luciferase reporter, at 10 µM, stronger effect = higher value
# [8] = inhibitors of poly I:C-induced TLR3 signaling, primary screen, cell-based, poly I:C stimulus, luciferase, 10K MLSCN set (AID 602277;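 active = inhibition of the reporter signal at or above 50%; inactive = inhibition below 50%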); conditions: HEK293-TLR3 RL24 IRF3 luciferase reporter, at 10 µM, stronger effect = higher value
SMILES,cell count [1],inhibition [1],inhibition of aggregation [2],nuclei count [2] [%],inhibition [3],nuclei count [3] [%],fluorescence slope [4],NADPH fluorescence slope [5],slope [6],inhibition [7],inhibition [8]
O=C(c1cc(S(=O)(=O)N2CCOCC2)ccc1F)N1CCCc2ccccc21,555,-26.9% (inactive),-9.6% (inactive),102,-44.9% (inactive),140,-0.382 (inactive),-4.2e-05 (inactive),0.00518 (inactive),12.6% (inactive),27.4% (inactive)
CN1C(=O)C(CC(=O)N2CCN(C(c3ccccc3)c3ccccc3)CC2)N(C)C1=O (centres undefined),281,-2.3% (inactive),9.8% (inactive),97.2,20.6% (inactive),118,-0.288 (inactive),5.9e-06 (inactive),0.00745 (inactive),1.7% (inactive),22.8% (inactive)
O=S1(=O)C=C(Sc2nc3ccccc3s2)c2ccccc21,581,-2.6% (inactive),-17.5% (inactive),67.1,121% (active),72.2,-0.474 (inactive),5.2e-06 (inactive),0.00662 (inactive),16.3% (inactive),84.8% (active)
CCCCCSc1nc2c(cnn2-c2ccccc2)c(=O)[nH]1,241,-4.9% (inactive),-3.4% (inactive),100,-35.9% (inactive),125,-0.399 (inactive),-5.4e-05 (inactive),0.00382 (inactive),11.4% (inactive),27.5% (inactive)
CCN(CC)S(=O)(=O)c1ccc2[nH]cc(C(=O)NCCC3=CCCCC3)c(=O)c2c1,344,8.4% (inactive),-4.1% (inactive),71.6,96.3% (active),91,-0.498 (inactive),-4.6e-05 (inactive),0.00467 (inactive),12% (inactive),6.76% (inactive)
COc1ccc(S(=O)(=O)N2CCC(C(=O)NCc3ccco3)CC2)cc1,245,-0.2% (inactive),1.8% (inactive),99.6,-290% (inactive),114,-0.418 (inactive),-2.7e-05 (inactive),0.00415 (inactive),7.79% (inactive),9.56% (inactive)
c1ccc(-c2cnc(CSc3ncnc4sccc34)o2)cc1,308,2.9% (inactive),27.8% (inactive),86.4,-7.2% (inactive),109,-0.272 (inactive),-1.7e-05 (inactive),0.00879 (inactive),-9.6% (inactive),-51.1% (inactive)
Cc1ccccc1CN1CCN(CC(=O)NCc2ccccc2)C1=O,518,-20.8% (inactive),-45.2% (inactive),97.7,-45.7% (inactive),114,-0.42 (inactive),-0.000111 (inactive),0.00614 (inactive),2.1% (inactive),24.6% (inactive)
CC(=O)Nc1ccc(S(=O)(=O)NCC2CCC(C(=O)NCCCN3CCCC3=O)CC2)cc1 (centres undefined),318,-0.8% (inactive),5.9% (inactive),112,-15.4% (inactive),106,-0.484 (inactive),-3.3e-05 (inactive),0.00457 (inactive),20.7% (inactive),19.4% (inactive)
C/C=C(\C)c1nnc(NC(=O)C(C)C)s1,382,-29% (inactive),-12.2% (inactive),98.7,-50.6% (inactive),95.4,-0.474 (inactive),2.8e-06 (inactive),0.00558 (inactive),-13.7% (inactive),-7.26% (inactive)
CCOc1ccccc1NC(=O)CSc1nnc(Cc2cccn2C)n1-c1ccc(F)cc1,529,-2.9% (inactive),-9.7% (inactive),93.1,-55.6% (inactive),109,-0.577 (inactive),-3.6e-05 (inactive),0.00579 (inactive),12.1% (inactive),31.3% (inactive)
CC(=O)c1cccc(N(CC(=O)N2CCCC2)S(C)(=O)=O)c1,529,-5.4% (inactive),14.6% (inactive),88.4,-11.1% (inactive),94.9,-0.467 (inactive),2.1e-05 (inactive),0.00662 (inactive),13.6% (inactive),20% (inactive)
O=C(NCc1cccs1)C1CCN(S(=O)(=O)c2cccs2)CC1,353,4.5% (inactive),0.9% (inactive),99.2,-13.4% (inactive),120,-0.619 (inactive),-1.4e-05 (inactive),0.00617 (inactive),7.22% (inactive),15% (inactive)
COC(=O)c1cccc(Oc2nc3c(c(=O)n(C)c(=O)n3C)n2C(C)C)c1,668,-5.8% (inactive),3.9% (inactive),102,-55.6% (inactive),106,-0.436 (inactive),-3.6e-05 (inactive),0.00584 (inactive),15% (inactive),28.3% (inactive)
